Screening data from PubChem BioAssay.
Sfp inh = Sfp phosphopantetheinyl transferase inhibition. 310,000 compounds, 3.5% hits. AID 1490. Potency, µM, without a hit: largest response in the series, negative = inhibition, most hits filed as inhibitors. Biochemical Sfp PPTase activity, qHTS. Q9F4F7;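 note: the enzyme is Sfp with the accession as filed and its product quenches rhodamine fluorescence; 0% = enzyme reaction without inhibitor and -100% = no enzyme wells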
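Compounds were incubated with enzyme (final 15 nM) for 15 min at room temperature before substrate addition started the reaction. Fluorescence at 525 nm excitation, 598 nm emission was recorded immediately and after 30 minutes.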
12-LOX inh = inhibitors of human 12S-lipoxygenase ALOX12; purified 12hLO, xylenol orange hydroperoxide absorbance; Potency, µM (top dose mostly 108 µM), for inactives: at the top dose activity change, negative = inhibition, hits mostly inhibitors; 580,000 compounds, 1.1% hits; note: % is set by controls: 0 for no effect and ±100 for the full control effect
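Purified human 12hLO (150 nM final) in 25 mM Hepes, 0.01% Triton X-100, pH 7.0 was preincubated 15 min at room temperature with compound. Then 40 uM arachidonic acid was added, 30 min. Hydroperoxide was read by Fe-XO absorbance ratio 573/405 nm.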
G9a inh = inhibitors of human histone lysine methyltransferase G9a; Potency, µM (doses to about 102 µM), for inactives: at the highest dose activity, negative = inhibition, hits mostly inhibitors; 350,000 compounds, 8.8% hits; AID 504332; G9a H3K9 monomethylation, AlphaScreen, 2 h; note: % is set by controls: 0 for no effect and ±100 for the full control effect; nearly all actives have a fitted effect of over 75% in size
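Chemiluminescent proximity detection of H3K9 monomethylation, read after 10 min bead incubation in the dark. Reaction: 20 nM G9a, 500 nM biotin-H3K9 peptide, 20 uM SAM cofactor, 2 h, room temperature, following 15 min enzyme-compound preincubation.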
HP1b chromo inh = inhibitors of HP1-beta chromodomain binding to methylated histone tails | AlphaScreen HP1-beta / biotin-H3K9me3 peptide binding | AID 540317 | 390,000 compounds, 0.56% hits | Potency, µM (titrated, usually from 114 µM), without a hit: at the highest dose activity change, negative = inhibition, hits mostly inhibitors | P83916; note: nearly all actives have a fitted effect of over 70% in size
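HP1-beta protein (50 nM final) preincubated 30 min at room temperature with biotinylated H3(1-18)K9me3 peptide (50 nM) in PBS pH 7.4, 0.01% Tween-20, then compound added for 30 min. AlphaScreen streptavidin donor/nickel chelate acceptor beads (10 ug/mL final), 30 min dark, luminescence read.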
JMJD2A Tudor = JMJD2A Tudor domain (human) inhibition; AlphaScreen JMJD2A-Tudor / H3K4me3 peptide binding; 390,000 compounds, 4.4% hits; Potency, µM (top dose mostly 114 µM), for inactives: at the top dose activity change, negative = inhibition, hits mostly inhibitors; AID 504339; note: % is set by controls: 0 for no effect and ±100 for the full control effect; nearly all actives have a fitted effect of over 50% in size
BAZ2B block = blocks human BAZ2B; 360,000 compounds, 4.4% hits; AlphaScreen BAZ2B-H3K14Ac peptide displacement; Potency, µM (highest dose often 114 µM), for the others: top-dose activity change, negative = inhibition, usual class: inhibitors; Q9UIF8; note: % is set by controls: 0 for no effect and ±100 for the full control effect; nearly all actives have a fitted effect of over 60% in size
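Inhibition is scored as reduced AlphaScreen emission. The BAZ2B/b-H3(5-23)K14Ac complex (50 nM each) in PBS pH 7.4, 0.01% Tween-20 meets compound (up to 110 uM) for 30 min at RT before bead addition.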
Numbers without * were called inactive; i = inactive; u = inconclusive; x = not tested or not shown; ! = a repeat was not active; [ ] = dose if it differs, or a comment. Sampled rows, rich in hits. Any-hit rate of the full collection: about 8.7%. Calls come from the whole dose curve; as a rule, active = well fitted curve in the direction sought with a large enough effect; inconclusive = small, poorly fitted or top-dose-only effect, or another doubt; inactive = no such curve, though single readings can be large; an effect the other way counts as inactive or inconclusive. Potency is the fitted concentration of half-maximal effect.

SMILES	Sfp inh	12-LOX inh	G9a inh	HP1b chromo inh	JMJD2A Tudor	BAZ2B block
Cc1nc(SCC(=O)N2CCN(C(=O)c3cccs3)CC2)c2c(C)c(C)sc2n1	x	-6%	18µM*	39%	-19%	-24%
CCOC(=O)c1[nH]c2cc(OC)c(OC)cc2c1N	45µM*	u	3.2µM*	12%	56µM*	-35%
COc1cc(/C=C/c2nc3ccccc3s2)cc(OC)c1O	-39%	u	50µM*	17%	-7%	u
Fc1cccc(CSc2ccc(-c3ccco3)nn2)c1	16µM*	-1%	u	32%	-12%	-36%
CCCOc1cccc(CN2CCCCC2c2cccnc2)c1 (stereo not drawn)	26%	-22%	45µM*	36%	u	u
O=C(CC1C(=O)NCCN1Cc1ccccc1C(F)(F)F)NCCn1cccn1 (stereo not drawn)	-2%	-13%	35µM*	28%	-14%	-30%
Cc1ccc(C)c(C(=O)COC(=O)c2cc3ccccc3[nH]2)c1	x	-32%	x	x	x	x
Cc1ccc(S(=O)(=O)Oc2ccc(Cl)cc2C2C3=C(CCCC3=O)OC3=C2C(=O)CCC3)cc1	x	-23%	x	x	x	x
O=C(N/N=C\c1ccncc1)c1ccc(Br)s1	14%	495%	66%	53%	-11%	-14%
CC1=NN(C(=S)Nc2ccccc2)C(C)(C)C1	u	11%	32µM*	23%	-3%	11%
CCn1ncc(N2CCC(NC(=O)CCC(C)C)CC2)cc1=O	x	9%	x	x	x	x
CCc1ccc(S(=O)(=O)ON2C(=O)c3ccccc3C2=O)cc1	18µM*	u	u	35µM*	50µM*	u
O=C(c1cnccn1)N1CCCC(c2ccccc2)(c2ccccc2)C1	x	23%	x	x	x	x
COc1cccc(-c2nc(S(=O)(=O)c3ccccc3)c(N3CCC(C)CC3)o2)c1	x	-20%	18µM*	9%	u	u
COc1ccc2c(c1)C1NC(=S)NC(C)(O2)C1C(=O)Nc1ccc(Cl)cc1 (stereo not drawn)	8%	40µM*	-18%	10%	-17%	-32%
C=CCc1ccc(OCCCOc2ccc(C(=O)O)cc2)c(OC)c1	-4%	-7%	-30%	7%	-14%	-11%
COCCC(=O)N1CCCCCCN(C)C(=O)[C@@H]2CCC[C@@H]21	x	43%	x	x	x	x
Cc1c(C(=O)Nc2ccc(N3CCOCC3)cc2)oc2ccccc12	-13%	2%	u	1%	56µM*	3%
Fc1ccc(-c2nnn(Cc3cc4c(cc3Br)OCO4)n2)cc1	x	-20%	x	x	x	x
COC1(NC(=O)c2ccccc2)C(C)=CC(=O)C=C1C	-9%	-15%	45µM*	u	-18%	-1%
CCOc1ccccc1OCCOCCN1CC(C)OC(C)C1 (stereo not drawn)	0%	-31%	16µM*	-21%	u	u
CC(C)c1ccc(NC(=S)NC2CCCCCC2)cc1	10%	-21%	27%[12.7 µM]	33%	-30%	-21%
Cc1ccc(-n2cc(CN3CCN(Cc4nccn4C)CC3)c(-c3cccc(C)c3)n2)cc1	-2%	i	u	-4%	u	u
CCOCCCNC(=O)CSCCCC(=O)Nc1c(C)cc(C)cc1C	x	14%	x	x	x	x
C=CCNc1nc(N)c([N+](=O)[O-])c(Nc2ccccc2OC)n1	16%	0%	0%	19%	-19%	-2%
SMILES	Sfp inh	12-LOX inh	G9a inh	HP1b chromo inh	JMJD2A Tudor	BAZ2B block
O=C(Cc1ccc(S(=O)(=O)N2CCCC2)s1)N1CCN(c2ccccc2)CC1	21%	0%	u	12%	-6%	x
O=C(Cc1sc(Nc2ccccc2)nc1-c1ccccc1)NCc1ccccn1	14µM*	6%	35µM*	-17%	u	-38%
Cc1cc2n(n1)C(c1ccc(N(C)C)cc1)Nc1ccccc1-2 (stereo not drawn)	16%	201%	29%[59 µM]	-45%	45µM*	33%
Cc1ncsc1C1N(C2CCN(S(=O)(=O)c3ccccc3)CC2)C(=O)C12CCCC2 (stereo not drawn)	x	30%	x	x	x	x
CN1CCc2c([nH]c3ccccc23)C12CCN(S(=O)(=O)c1cccnc1)CC2	x	1%	x	x	x	x
COc1ccc2nc(/N=C/c3c(C)[nH]n(-c4ccc(C)cc4C)c3=O)sc2c1	-4%	-16%	8%	30%	-9%	-36%
COc1ccc(N2CCN(CCCNC(=O)C(=O)c3c(C)[nH]c4ccccc34)CC2)cc1	2%	-11%	-1%[0.0925 µM]	u	45µM*	28µM*
C[C@]1(O)CCN(C(=O)c2ccc(N3CCOCC3)cc2)C[C@@H]1O	x	49%	x	x	x	x
COc1ccccc1-c1nnc([C@H]2CCN(Cc3ccccn3)C2)o1	x	96%[176 µM]	x	x	x	x
COc1ccc(-n2c(Cc3cccn3C)nnc2SCC(=O)N2CCCc3ccccc32)cc1	-12%	20%	45µM*	-13%	u	u
O=C1CC(c2ccco2)Sc2ccccc2N1 (stereo not drawn)	-23%	x	40µM*	19%	-26%	-17%
COC(=O)[C@H](Cc1ccc(OC)cc1)NC(=O)[C@H]1CN(C(=O)c2cccnc2)CCN1C(C)=O	x	10%	x	x	x	x
COCC(=O)N[C@@H]1C[C@H](Cn2cc(CN3CCS(=O)(=O)CC3)nn2)[C@@H](O)[C@H]1O	x	68%	x	x	x	x
O=C1C2CCCN2C(=O)N1CCCN1CCN(c2cccc(Cl)c2)CC1 (stereo not drawn)	27%	-15%	15%[59 µM]	32%	-13%	1%
CC(C)COc1cc(=O)n2c(c1C(=O)NCC1CC1)CCCCC2	x	37%	x	x	x	x
COc1ccc(OC)c2sc(N(CCCN(C)C)C(=O)c3ccc(S(=O)(=O)N4CCc5ccccc5C4)cc3)nc12	x	x	8.9µM*	x	x	-12%
CC1CC(C)(C)NC(=S)N1CC(=O)NCc1ccc(Cl)cc1 (stereo not drawn)	-7%	u	28µM*	11%	-14%	-4%
O=C(Nc1cccc(C(=O)N2CCOCC2)c1)c1ncn[nH]1	-7%	18%	-43%[59 µM]	8%	28µM*	20µM*
Clc1ccccc1-c1csc(NC2CC2)n1	x	-21%	x	x	x	x
Cc1ccc(/C=C2/SC(=S)N(CCCC(=O)Nc3cc([N+](=O)[O-])ccc3O)C2=O)cc1	0%	147%	6%[12.7 µM]	-7%	-28%	-8%
O=C(COC(=O)c1cccs1)Nc1nc(-c2ccccc2)cs1	13%	-22%	40µM*	32%	-5%	0%
O=C(N/N=C/c1oc(O)c2ccccc12)c1ccccc1O	30%	-6%	35µM*	-17%	-16%	-8%
O=C(NCCN1CCOCC1)c1c(O)nc2sccn2c1=O	x	u	u	4%	32µM*	-28%
